Unmarked numbers belong to inactive results. Calls of active or inactive are those of the source.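 How the source made its calls: active means EC50 at or below 10 µM; inactive means EC50 above 10 µM.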
Assay: compound autofluorescence in calcium buffer – biochemical, fluorescence, no RTF in test wells, artefact control for cardiac thin filament activator project, dose response (AID 504697);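 further: emission near 535 nm under roughly 485 nm excitation as for IANBD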
Conditions: compound-only fluorescence in RTF assay buffer with Ca2+ (no RTF in test wells), artifact counterscreen
For `O=C(c1ccc(COc2ccccc2Br)o1)N1N=C(C(F)F)CC1(O)C(F)F` (stereo unspecified), the EC50 was > 71.5 µM.
In the case of `Cc1nnc(SCC(=O)NC(C)(C)C)n1C1CCCCC1`, the EC50 is reported as > 71.5 µM.
`CCOC(=O)c1sc(N)c(C#N)c1COC(=O)CNC(=O)c1cc(OC)c(OC)c(OC)c1` gave an EC50 of 49.3 µM.
For `COc1ccc(C)cc1NC(=O)C12CCC(C)(C(=O)O1)C2(C)C` (stereo unspecified), the EC50 was > 71.5 µM.
In the case of `COc1cc(/C=C(\C#N)c2nc3ccccc3[nH]2)cc(OC)c1O`, the EC50 is reported as 11.1 µM.
For `COc1cc(C(=O)Oc2ccccc2/C=N/NC(=O)c2ccc(Cl)cc2)cc(OC)c1OC`, the EC50 was > 71.5 µM.
In the case of `CN(C)CCN(C)Cc1c2ccccc2c(CN(C)CCN(C)C)c2ccccc12`, the EC50 is reported as > 71.5 µM.
For `COC(=O)c1sc(N2C(=O)C(O)=C(C(=O)c3ccc(C)o3)C2c2ccc(F)cc2)nc1C` (stereo unspecified), the EC50 was > 71.4 µM.
With `O=C(/C=C/c1nc2ccccc2s1)N1CCCCCC1` the EC50 was > 71.5 µM.
With `Cc1ccc(C(=O)Nc2ccc3c(c2)ncn3C)cc1` the EC50 was > 71.4 µM.
With `COc1cc(N2CCCC2)c(OC)cc1/C=C1/NC(=S)NC1=O` the EC50 was 4.35 µM (active).
With `CCC(/C=C1\Oc2ccc(OC)cc2N1C)=C\c1sc2ccccc2[n+]1CCCS(=O)(=O)[O-]` the EC50 was 2.92 µM (active).
`Cc1cccc(/C=N/NC(=O)C(C)Nc2cccc3ccccc23)n1` (stereo unspecified) gave an EC50 of 26.9 µM.
In the case of `Cc1ccc(/C=C2/SC(=O)NC2=S)o1`, the EC50 is reported as > 23.8 µM.
For `CCOC(=O)c1cc2n(c1N)-c1ccccc1C2=O`, the EC50 was 62.6 µM.
With `COc1ccc(N=C2NC(=O)S/C2=C\c2ccc(N(C)C)cc2)cc1` the EC50 was 5.67 µM (active).
For `CN(Cc1ccccc1)C(=O)c1[nH]cnc1C(=O)NCc1ccccc1`, the EC50 was > 71.6 µM.
With `CN(C)NC(=O)c1ccc([N+](=O)[O-])s1` the EC50 was > 71.4 µM.
In the case of `O=C(O)c1ccc(NC(=S)NC(=O)c2ccc(-c3ccccc3)cc2)cc1`, the EC50 is reported as > 71.5 µM.
For `CN(C)c1ccc(N=Cc2nc(-c3ccccc3)oc2O)cc1`, the EC50 was 6.84 µM (active).
For `COc1ccc(-c2nn(-c3ccccc3)cc2/C=N/NC(N)=S)cc1OC`, the EC50 was > 71.5 µM.
With `O=C(CO/N=C/c1ccccc1OC(F)F)NCc1cccs1` the EC50 was > 71.5 µM.
With `O=C(CSc1nnc(COc2ccccc2)o1)N1CCN(c2ccccc2)CC1` the EC50 was > 71.5 µM.
In the case of `CN(/N=C/c1ccc(-c2ccc([N+](=O)[O-])cc2)o1)c1ccccc1`, the EC50 is reported as > 71.5 µM.
In the case of `CC(=O)Oc1ccc(N2C(=O)C3C(C2=O)C(C(=O)c2ccc(Cl)cc2)N2CCCC32)cc1` (stereo unspecified), the EC50 is reported as 58.7 µM.
In the case of `COCCn1c(=O)c2ccccc2c2ccccc2c1=O`, the EC50 is reported as > 71.5 µM.
In the case of `COC(=O)C1=C(C)NC(=O)/C1=C\N(C)C`, the EC50 is reported as > 71.5 µM.
For `COc1ccccc1/C=C/C=C1\Oc2c(ccc(O)c2CN2CCN(CCO)CC2)C1=O`, the EC50 was 3.63 µM (active).
For `CC(=O)/C(C=Nc1noc(C)c1Br)=C(\C)O`, the EC50 was > 71.6 µM.
For `Cc1nnc(N/N=C/c2ccc(O)c([N+](=O)[O-])c2)[nH]c1=O`, the EC50 was > 71.5 µM.
For `Cc1ccc(NC(=O)COc2ccc(/C=N/NC(=O)CSCc3ccccc3)cc2)cc1`, the EC50 was > 71.5 µM.
`CCN(CC)CCN1C(=O)c2cccc3cc(N)cc(c23)C1=O` showed an EC50 of 49.2 µM.
With `CC1CN(c2ccc(NS(=O)(=O)c3ccccc3)cc2C(=O)O)CC(C)O1` (stereo unspecified) the EC50 was > 71.5 µM.
With `S=C(Nc1cc(Cl)ccc1Oc1ccccc1)N1CCN(c2ccccn2)CC1` the EC50 was > 71.4 µM.
`CNC(=S)N1N=C(c2ccc(Br)cc2)CC1c1ccc(N(C)C)cc1` (stereo unspecified) gave an EC50 of 51.4 µM.
With `N=C1c2ccccc2CN1c1ccc(S(=O)(=O)N2CCCCC2)cc1` the EC50 was > 71.5 µM.

From PubChem BioAssay AID504697 (The Scripps Research Institute Molecular Screening Center, 2011)
